# Test results taken from PubChem BioAssay (EPA / NIEHS).
# Inconclusive results are not listed. The source made the active and inactive calls. How the source made its calls, unless noted: active means hit-call score of the fitted dose curve at least 0.9, where 1 is the maximum; inactive means score below 0.9.
# Legend:
# [1] = ACEA_ER_80hr: ACEA Biosciences xCELLigence Real-Time Cell Analysis on Estrogen Receptor Agonism for Proliferation (AID 2282667; active means hit-call score of the fitted dose curve at least 0.9, where 1 is the maximum); conditions: T47D proliferation, impedance (xCELLigence), 80 h
# Method in brief: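 Real-time impedance growth kinetics of human T-47D breast cells read 80 h after dosing, gain-of-signal fitted relative to DMSO. Compounds: 1:4 serial series, top final concentration 100 uM, n = 2.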
# [2] = APR_HepG2_CellCycleArrest_24hr: Apredica 24-hour HepG2 Assay for Cell Cycle Arrest (AID 2282905); conditions: imaging, actives raise or lower the signal;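 further: cell cycle arrest scored as ratio of 2N to 4N nuclear DNA content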
# Method in brief: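 HepG2 cells were exposed to compounds at 0.39–200 uM (ten concentrations, duplicate) in 0.5% v/v DMSO for 24 hr. After formaldehyde fixation and Triton permeabilization, Hoechst 33342-stained nuclei were imaged at 20x; DNA content was quantified, with bidirectional fitting against DMSO.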
# [3] = APR_HepG2_NuclearSize_24hr: Apredica 24-hour HepG2 Assay for Nuclear Size (AID 2282907); conditions: high-content imaging, actives raise or lower the signal
# Method in brief: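 HepG2 human liver cells were exposed for 24 hr to compounds at 0.39–200 uM (ten concentrations, duplicate) in 0.5% v/v DMSO. They were then formaldehyde-fixed, Triton-permeabilized and Hoechst 33342-stained, and nuclear diameter was imaged at 20x. Bidirectional fits were made against DMSO.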
# [4] = APR_HepG2_CellLoss_24hr: Apredica 24-hour HepG2 Assay for Cell Loss (AID 2282908); conditions: high-content imaging;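 on AC50: fit in both directions so a hit may be cell loss or gain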
# Method in brief: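 Compounds were tested at 0.39–200 uM in duplicate with 0.5% v/v DMSO final. Cells were then fixed in 3.7% formaldehyde, Hoechst 33342 nuclei were imaged at 20x by HCS, and cell number was fitted bidirectionally against DMSO.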
# [5] = APR_HepG2_MicrotubuleCSK_24hr: Apredica 24-hour HepG2 Assay for Microtubule CSK Stabilty (AID 2282909); conditions: HepG2 microtubule cytoskeleton imaging, actives raise or lower the signal
# Method in brief: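 HepG2 cells exposed 24 h to compounds at 0.39–200 uM (duplicate, 0.5% v/v DMSO final), then fixed, permeabilized and immunostained for alpha-tubulin with Hoechst 33342. Cytoskeleton imaged at 20x; bidirectional fit versus DMSO baseline.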
# [6] = APR_HepG2_MitoticArrest_24hr: Apredica 24-hour HepG2 Assay for Mitotic Arrest (AID 2282910); conditions: high-content imaging, actives raise or lower the signal
# Method in brief: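 Compounds are dosed onto HepG2 cells across ten concentrations up to 200 uM for 24 hr. Cells are then fixed in 3.7% formaldehyde, permeabilised, and labelled for phospho-histone H3 and nuclei; images are scored by cell cycle analysis and fitted bidirectionally relative to DMSO.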
# [7] = APR_HepG2_MitoMembPot_24hr: Apredica 24-hour HepG2 Assay for Mitochondrial Membrane Potential (AID 2282911); conditions: imaging, actives raise or lower the signal
# Method in brief: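 Mitochondrial membrane potential imaged via MitoTracker Red CMXRos (250 nM, 30 min pre-fixation) in fixed HepG2 cells with Hoechst nuclear identification. Ten concentrations 0.39–200 uM, 24 h treatment, 0.5% DMSO; CCCP as positive control.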
# [8] = APR_HepG2_MitoMass_24hr: Apredica 24-hour HepG2 Assay for Mitochondrial Mass (AID 2282912); conditions: high-content imaging, actives raise or lower the signal
# Method in brief: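 Human HepG2 liver cells were exposed for 24 hr to compounds at 0.39–200 uM (duplicates, 0.5% v/v DMSO final). They were stained live with 250 nM MitoTracker Red CMXRos for 30 min, fixed in 3.7% formaldehyde, and imaged by HCS fluorescence; signals were fitted bidirectionally against DMSO.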
# [9] = APR_HepG2_p53Act_24hr: Apredica 24-hour HepG2 Assay for p53 Activation (AID 2282913); conditions: high-content imaging, actives raise or lower the signal;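 further: p53 protein immunofluorescence averaged per cell in HepG2 with Hoechst nuclei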
# Method in brief: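 Fluorescence imaging of formaldehyde-fixed HepG2 cells labelled for p53 and with Hoechst, 24 h after dosing (0.39–200 uM, duplicate wells, 0.5% v/v DMSO). Signal fitted in both directions relative to DMSO.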
# [10] = APR_HepG2_CellCycleArrest_72hr: Apredica 72-hour HepG2 Assay for Cell Cycle Arrest (AID 2282914); conditions: high-content imaging, actives raise or lower the signal
# Method in brief: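 Read-out: nuclear DNA content from Hoechst 33342 high-content imaging (20x, six fields/well) after 3.7% formaldehyde fixation, fitted bidirectionally against DMSO. Treatment was 72 h in HepG2, ten concentrations 0.39–200 uM, duplicate, 0.5% DMSO.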
SMILES,outcome [1],outcome [2],outcome [3],outcome [4],outcome [5],outcome [6],outcome [7],outcome [8],outcome [9],outcome [10],AC50 [2],AC50 [6],AC50 [8],AC50 [9],AC50 [10],AC50 [4],AC50 [5],AC50 [1],AC50 [7],AC50 [3]
CCCCCCCC=O,inactive,inactive,inactive,inactive,inactive,inactive,inactive,inactive,inactive,inactive,,,,,,,,,,
c1cc(-c2ccncc2)ccn1,inactive,inactive,inactive,inactive,inactive,inactive,inactive,inactive,inactive,inactive,,,,,,,,,,
COc1cccc2c1C(=O)c1c(O)c3c(c(O)c1C2=O)C[C@@](O)(C(=O)CO)C[C@@H]3O[C@H]1C[C@H](N)[C@H](O)[C@H](C)O1,inactive,,inactive,inactive,inactive,,inactive,,,,4.04 µM (active),1.72 µM (active),24.6 µM (active),0.276 µM (active),3.58 µM (active),,,,,
CCCCCCCCCCCCCO,inactive,inactive,inactive,,,,inactive,inactive,inactive,,,107 µM (active),,,52.3 µM (active),138 µM (active),117 µM (active),,,
Cc1ccc(C(C)C)c(O)c1,inactive,inactive,inactive,inactive,inactive,inactive,inactive,inactive,inactive,inactive,,,,,,,,,,
Cc1ccc(N(C)C)cc1,inactive,inactive,inactive,inactive,inactive,inactive,inactive,inactive,inactive,inactive,,,,,,,,,,
CC(=O)OCCOCCOCCOC(C)=O,inactive,inactive,inactive,inactive,inactive,inactive,inactive,inactive,inactive,inactive,,,,,,,,,,
CCCCc1ccc2c(n1)[C@@H](c1ccc(OC)cc1C[C@H](C)C(=O)O)[C@H](C(=O)O)[C@H]2c1ccc2c(c1)OCO2,inactive,inactive,inactive,inactive,inactive,inactive,inactive,inactive,inactive,inactive,,,,,,,,,,
Cc1oc(-c2ccccc2)nc1CCOc1cccc2c1ccn2CCC(=O)O,inactive,inactive,inactive,inactive,inactive,inactive,inactive,inactive,inactive,inactive,,,,,,,,,,
Cc1ccc(C)c(O)c1C,inactive,inactive,inactive,inactive,inactive,inactive,inactive,inactive,inactive,,,,,,12 µM (active),,,,,
CCCCCCCCCCCCCCCCCC(=O)O,,inactive,inactive,inactive,inactive,inactive,inactive,inactive,inactive,inactive,,,,,,,,2.04 µM (active),,
CCCCN(CCCC)CCCC,inactive,inactive,inactive,inactive,inactive,inactive,inactive,inactive,inactive,inactive,,,,,,,,,,
Cc1nc(C)nc(N2C[C@@H](C)N(c3ccnc([C@@H](C)O)n3)[C@@H](C)C2)n1,inactive,inactive,inactive,inactive,inactive,inactive,inactive,inactive,inactive,inactive,,,,,,,,,,
CC(C)c1ccc(C(=O)N=C(N)N)cc1S(C)(=O)=O,inactive,inactive,inactive,inactive,inactive,inactive,inactive,inactive,inactive,inactive,,,,,,,,,,
Oc1ccc2c(c1)OC[C@@H](N1CCC(O)(c3ccc(F)cc3)CC1)[C@H]2O,inactive,inactive,inactive,inactive,inactive,inactive,,inactive,inactive,inactive,,,,,,,,,58.7 µM (active),
CCOC(=O)CCC(=O)OCC,inactive,inactive,inactive,inactive,inactive,inactive,inactive,inactive,inactive,inactive,,,,,,,,,,
Cc1nc(-c2ccc3c(c2)CCN(CCC2CCC(NC(=O)/C=C/c4ccc(F)cc4)CC2)CC3)no1 (stereo not given),inactive,inactive,inactive,inactive,inactive,inactive,inactive,inactive,inactive,inactive,,,,,,,,,,
CC(=O)C(C)=CC1C(C)=CCCC1(C)C (stereo not given),inactive,inactive,inactive,inactive,inactive,inactive,inactive,inactive,inactive,inactive,,,,,,,,,,
Cc1ccc(C)c(C)c1,inactive,inactive,inactive,inactive,inactive,inactive,inactive,inactive,inactive,inactive,,,,,,,,,,
O=C(OCCCCCOC(=O)c1ccccc1)c1ccccc1,inactive,inactive,inactive,inactive,inactive,inactive,inactive,inactive,inactive,,,,,,103 µM (active),,,,,
O=c1[nH]cc(F)c(=O)[nH]1,inactive,,inactive,inactive,inactive,inactive,inactive,inactive,inactive,,1.06 µM (active),,,,1.52 µM (active),,,,,
Nc1ccc2c(c1)C(=O)c1ccccc1C2=O,inactive,inactive,inactive,inactive,inactive,inactive,inactive,inactive,inactive,,,,,,16.1 µM (active),,,,,

SMILES,outcome [1],outcome [2],outcome [3],outcome [4],outcome [5],outcome [6],outcome [7],outcome [8],outcome [9],outcome [10],AC50 [2],AC50 [6],AC50 [8],AC50 [9],AC50 [10],AC50 [4],AC50 [5],AC50 [1],AC50 [7],AC50 [3]
Nc1ccccc1N,inactive,,inactive,,inactive,inactive,inactive,inactive,,,15.8 µM (active),,,32.3 µM (active),5.63 µM (active),12.9 µM (active),,,,
COc1ccc2c(c1)c(CC(=O)O)c(C)n2C(=O)c1ccc(Cl)cc1,inactive,,inactive,inactive,inactive,inactive,inactive,inactive,inactive,,76.4 µM (active),,,,100 µM (active),,,,,
OC[C@@H](O)[C@@H](O)[C@H](O)[C@H](O)CO,inactive,inactive,inactive,inactive,inactive,inactive,inactive,inactive,inactive,inactive,,,,,,,,,,
C1CCC(SSC2CCCCC2)CC1,inactive,,inactive,,inactive,inactive,inactive,inactive,,,72.3 µM (active),,,88.4 µM (active),62 µM (active),77.9 µM (active),,,,
NC(=O)Cn1c(=O)cc(CCN2CCN(c3nccc4sccc34)CC2)c2ccc(F)cc21,inactive,inactive,inactive,inactive,inactive,inactive,inactive,inactive,inactive,inactive,,,,,,,,,,
CC1=C(/C=C/C(C)=C/C=C/C(C)=C/CO)C(C)(C)CCC1,inactive,inactive,inactive,,inactive,,inactive,,,,,81.6 µM (active),113 µM (active),85.8 µM (active),56.3 µM (active),90.6 µM (active),,,,
CNCc1cc(F)ccc1Oc1ccc(Cl)c(Cl)c1,inactive,inactive,,,inactive,,,,,inactive,,31.4 µM (active),32.6 µM (active),52.4 µM (active),,101 µM (active),,,109 µM (active),54.7 µM (active)
CCCCCCC(=O)OCC,inactive,inactive,inactive,inactive,inactive,inactive,inactive,inactive,inactive,inactive,,,,,,,,,,
CN1CCN(Cc2cc(-c3ccc4[nH]c(=O)oc4c3)co2)[C@@H](c2ccc(F)cc2)C1,inactive,inactive,inactive,,,,inactive,inactive,,,,42.1 µM (active),,65.2 µM (active),83.5 µM (active),89.7 µM (active),148 µM (active),,,
CCc1c(C(=O)NN2CCCCC2)nn(-c2ccc(Cl)cc2Cl)c1-c1ccc(Br)cc1,,,inactive,,,,inactive,,inactive,,27.9 µM (active),46.8 µM (active),47 µM (active),,14.6 µM (active),21.5 µM (active),39 µM (active),1.69 µM (active),,
O=c1c(O)c(-c2ccc(O)c(O)c2)oc2cc(O)cc(O)c12,,,inactive,inactive,inactive,inactive,,inactive,inactive,,58.4 µM (active),,,,103 µM (active),,,26.4 µM (active),64.2 µM (active),
CC(=O)Oc1ccccc1C(=O)O,inactive,inactive,inactive,inactive,inactive,inactive,inactive,inactive,inactive,inactive,,,,,,,,,,
Cc1cc(NC(=O)C(=O)O)cc(C)c1Oc1ccc(O)c2c1CCC2,inactive,inactive,inactive,inactive,inactive,inactive,inactive,inactive,inactive,inactive,,,,,,,,,,
FC(F)(F)C(F)(F)C(F)(F)C(F)(F)C(F)(F)C(F)(F)CCI,inactive,inactive,inactive,inactive,inactive,inactive,inactive,inactive,inactive,inactive,,,,,,,,,,
COCCOC[C@H](CC1(C(=O)NC2CCC(C(=O)O)CC2)CCCC1)C(=O)Oc1ccc2c(c1)CCC2 (stereo not given in full),inactive,inactive,inactive,inactive,inactive,inactive,inactive,inactive,inactive,inactive,,,,,,,,,,
CCNc1cccc(C)c1,inactive,inactive,inactive,inactive,inactive,inactive,inactive,inactive,inactive,inactive,,,,,,,,,,
Cc1c(C(=O)O)c(O)cc2c1C(=O)c1c(O)c([C@@H]3O[C@H](CO)[C@@H](O)[C@H](O)[C@H]3O)c(O)c(O)c1C2=O,inactive,inactive,inactive,inactive,inactive,inactive,inactive,inactive,inactive,inactive,,,,,,,,,,
CC1(C)NC(=O)NC1=O,inactive,inactive,inactive,inactive,inactive,inactive,inactive,inactive,inactive,inactive,,,,,,,,,,
CCCCCCCCCCC,inactive,inactive,inactive,inactive,inactive,inactive,inactive,inactive,inactive,inactive,,,,,,,,,,
Nc1ccc(S(=O)(=O)c2ccc(N)cc2)cc1,inactive,inactive,inactive,inactive,inactive,inactive,inactive,inactive,inactive,inactive,,,,,,,,,,
Cc1ccc(Cl)cc1,inactive,inactive,inactive,inactive,inactive,inactive,inactive,inactive,inactive,inactive,,,,,,,,,,
NCC1(Cc2noc(=O)[nH]2)CCCCC1,inactive,inactive,inactive,inactive,inactive,inactive,inactive,inactive,inactive,inactive,,,,,,,,,,
